# Mtb FBA inh: Mtb fructose-bisphosphate aldolase inhibition | P9WQA3 | purified M. tuberculosis FBA, fluorescence read-out | 2.3% of 360,000 active | AID 588726 | inhibition, % at 1 µM
# Target sequence (P9WQA3 whole entry, looked up): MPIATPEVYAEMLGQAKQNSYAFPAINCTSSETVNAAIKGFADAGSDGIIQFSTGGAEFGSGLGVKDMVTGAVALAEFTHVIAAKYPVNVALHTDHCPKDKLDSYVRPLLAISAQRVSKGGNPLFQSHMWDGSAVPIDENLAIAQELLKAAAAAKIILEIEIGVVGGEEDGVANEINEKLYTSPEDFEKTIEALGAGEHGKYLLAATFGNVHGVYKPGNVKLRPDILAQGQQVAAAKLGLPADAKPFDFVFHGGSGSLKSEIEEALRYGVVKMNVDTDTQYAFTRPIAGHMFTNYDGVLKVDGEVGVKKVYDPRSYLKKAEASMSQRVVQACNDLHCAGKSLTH
# PrPC surface inh: cell surface PrPC inhibition, primary TR-FRET screen; 0.43% of 370,000 active; inhibition, % at 13.8 µM; AID 720596; TR-FRET read-out; P04156; in the data active = inhibition above about 24%
# GDH-TPI counter-1: inhibits GDH-TPI coupling enzymes, artifact for Mtb FBA screen; GDH-TPI coupled enzyme counterscreen, NADH absorbance; inhibition, % at 4.8 µM; 1.2% of 360,000 active; in the data active = inhibition above about 30%
# RecA intein inh: blocks M. tuberculosis RecA intein splicing | cell-free RecA intein splicing, fluorescence | 0.75% of 290,000 active | inhibition, % (no concentration beside the values) | P9WHJ3; in the data active = inhibition above about 30%
# BJeLR viability: BJeLR cell viability loss; BJeLR (HRASV12) viability, CellTiter-Glo ATP luminescence, 48 h; inhibition, % (no concentration beside the values); AID 1554; 0.17% of 300,000 active; in the data active = inhibition above about 50%
# Mtb FBA confirm: confirmation of M. tuberculosis fructose-bisphosphate aldolase inhibitors; shares compounds with Mtb FBA inh; purified M. tuberculosis FBA, fluorescence read-out; inhibition, % at 1 µM; 78% of 5,600 active
# GDH-TPI counter-2: counter-screen for M. tuberculosis FBA inhibitors: GDH-TPI coupled enzyme inhibition. shares compounds with Mtb FBA inh. GDH-TPI coupled enzyme counterscreen, fluorescence. inhibition, % at 1 µM. 81% of 5,600 active; in the data active = inhibition above about 10%
# GDH-TPI DR: counter-screen for M. tuberculosis FBA inhibitors: GDH-TPI dose response; shares compounds with Mtb FBA inh; GDH-TPI coupled enzyme assay, fluorescence, artifact counterscreen; IC50, µM; 79% of 170 active; call rule not given here
# A number is an active result; i = inactive; nt = no result shown; + = active, no number. Sampled rows, rich in hits. Any-hit rate of the full collection: about 4.2%. Rule as the data show it, unless noted: active = inhibition above about 27%; inactive = the rest.
SMILES,Mtb FBA inh,PrPC surface inh,GDH-TPI counter-1,RecA intein inh,BJeLR viability,Mtb FBA confirm,GDH-TPI counter-2,others
CSc1n[nH]c(-c2cccs2)n1,nt,i,nt,nt,nt,nt,nt,
CCCc1cc(=O)n2[nH]c(C)c(-c3ccccc3)c2n1,27,i,i,i,i,i,i,
CCCCCCCCN1CN2Cc3cc(OC)ccc3C2CS1(=O)=O (stereo unspecified),nt,i,nt,nt,nt,nt,nt,
OCCNc1nc(-c2ccccc2)c2ccccc2n1,52.1,i,i,i,i,170.9,147.7,
N#Cc1nc(-c2ccco2)oc1N1CCC(Cc2ccccc2)CC1,30,i,i,i,i,i,i,
Fc1cccc2sc(Nc3nnc(-c4ccco4)o3)nc12,32.7,i,i,i,i,197.7,166.3,
CCC1CCCN1Cn1cnc2c([nH]c3ccc(OC)cc32)c1=O (stereo unspecified),54,i,i,i,i,94,74,
O=C1NC(c2ccccc2Cl)Nc2ccccc21 (stereo unspecified),57,i,i,i,i,114,100,
CCN(CC)C(=O)COc1ccc2c3c(c(=O)oc2c1)CCCC3,50,i,i,i,i,40,41,
Cc1nc2c(cc1N)nc(C)n2Cc1ccccc1,99,i,i,i,i,i,i,GDH-TPI DR=1.2
CCOc1cc2c(C#N)c(N3CCCCC3)nc(N)c2c(N)n1,28.4,i,i,i,i,83.8,52.5,
O=C(NN=C1CCCC1)c1ccccc1[N+](=O)[O-],i,i,i,i,i,nt,nt,
Cc1cc(OC(C)CCN2CCC(C(O)(c3ccccc3)c3ccccc3)CC2)ccc1Br (stereo unspecified),nt,i,nt,nt,nt,nt,nt,
COc1cccc(/C=N/n2c(-c3n[nH]c4c3CCC4)n[nH]c2=S)c1O,i,i,i,i,i,nt,nt,
O=S(=O)(c1ccc(C(F)(F)F)cc1)N1CCCc2nc(-c3ccccc3)ccc21,nt,i,nt,nt,nt,nt,nt,
COc1ccc(C2Nc3ccccc3C(=O)N2NS(C)(=O)=O)cc1 (stereo unspecified),27,i,i,i,i,105,108,
COc1ccc2oc(-c3ccncc3)cc(=O)c2c1,30,i,i,nt,nt,+,+,
CCN(CC)CCNC(=O)c1cc2c(=O)n(CC)c3ccccc3c2s1,72,i,i,i,i,42,36,
CC(=O)Nc1ccc(CC(=O)O)cc1,i,i,i,i,i,nt,nt,
CCCN(CCC)CCNC(=O)c1cc2c(=O)n(CC)c3ccccc3c2s1,28,i,i,i,i,63,55,
COC(=O)[C@]12C[C@H](CC(=O)N3CCCCC3)C(=O)N(Cc3cccc4ccccc34)C1=C[C@H](C(C)(C)C)O[C@@H]2C,nt,i,nt,nt,nt,nt,nt,
C=CCN(C(=O)COc1ccccc1)c1nnc(-c2ccncc2)s1,41,i,i,i,i,95,70,
O=C(CSc1nnc(-c2ccccn2)n1-c1ccccc1)c1ccc2c(c1)OCO2,nt,i,nt,nt,nt,nt,nt,
Cc1c(CC(=O)O)c(=O)oc2c(C)c(OCc3ccccc3)ccc12,i,i,i,i,i,nt,nt,
CCOc1cc(C(=S)N2CCOCC2)ccc1OS(=O)(=O)c1ccc(C)cc1,i,i,i,i,i,nt,nt,
C[C@@H]1COc2cc(Br)ccc2S(=O)(=O)N1Cc1cn(CCC2OCCCO2)nn1,nt,i,nt,nt,nt,nt,nt,
COC(=O)c1sc2cnccc2c1N,109.8,i,i,i,i,90.8,84.9,
CC1CCCCC1C(=O)N1CCC(Oc2cccnc2)CC1 (stereo unspecified),nt,i,nt,nt,nt,nt,nt,

# Compound activity from PubChem BioAssay.
